# This is a sample that favours compounds with a hit; in the whole collection about 19% have one here.
# AMA1-RON2 inh – inhibitors of Plasmodium falciparum AMA1-RON2 interaction; 360,000 compounds, 0.2% hits; AlphaScreen AMA1-biotinylated RON2 peptide binding; Potency, µM (doses to about 58.2 µM), actives largely listed as inhibitors; also: nearly all actives have a fitted effect of over 45% in size
#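 AMA1 (3D7) with his tag at 25 nM final met compounds first, then biotinylated RON2 peptide at 25 nM; detection used donor plus acceptor beads, 10 µg/mL apiece, read by AlphaScreen after 30 min at room temperature.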
# SARS PLpro yeast – SARS-CoV PLP inhibition in yeast; S. cerevisiae expressing SARS-CoV PLpro, growth rescue; Potency, µM (titrated, usually from 32.9 µM), actives largely listed as activators; 330,000 compounds, 0.19% hits; AID 485353; calls by dose curve; also: nearly all actives have a fitted effect of over 55% in size
# Shiga toxin inh – blocks Shiga toxin action in Vero cells | AID 2315 | Vero cells, Shiga toxin protein synthesis inhibition reporter | 290,000 compounds, 9.2% hits | inhibition, % at 38.7 µM; in the data active = inhibition mostly above about 28%, no sharp cut-off; inactive = mostly below about 43%
# CHX counter – counter-screen for Shiga toxin inhibitors: cycloheximide protein synthesis inhibition. cell reporter, cycloheximide protein synthesis inhibition counterscreen. max response, %. 300,000 compounds, 12% hits; in the data active = max response mostly above about 13%, no sharp cut-off; inactive = mostly below about 14%; also: read at 38.3 µM for the half of the compounds with a filed dose
# Pf growth 96h – P. falciparum growth inhibition at 96 hours. P. falciparum luciferase reporter growth, 96 h. 320,000 compounds, 6.9% hits. Potency, µM (doses to about 28.7 µM), actives largely listed as inhibitors
#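 Luminescence readout: decreased luciferase signal marks inhibited growth of reporter-expressing P. falciparum in infected red cells (2% hematocrit, 0.05% parasitemia final), exposed to compound two generations (96 h, 37 C, 5% CO2).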
# Pf growth 48h – inhibits P. falciparum growth in the first generation, 48 h; P. falciparum luciferase growth in erythrocytes, 48 h; AID 504832; Potency, µM (titrated, usually from 28.7 µM), usual class: inhibitors; 310,000 compounds, 5.9% hits
#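 Luciferase-expressing parasites in RBCs, 2% Hct / 0.1% parasitemia final; RPMI 1640 + 0.5% Albumax; 37 C, 5% CO2, one generation; luminescence read-out, lower signal = inhibition.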
# Hits are given with their value; . = inactive; ? = inconclusive; / = no result shown; [ ] = remark or other dose. Unless noted, calls follow the shape of the dose curve; as a rule, active = well fitted curve in the direction sought with a large enough effect; inconclusive = small, poorly fitted or top-dose-only effect, or another doubt; inactive = no such curve, though single readings can be large; an effect the other way counts as inactive or inconclusive.
SMILES,AMA1-RON2 inh,SARS PLpro yeast,Shiga toxin inh,CHX counter,Pf growth 96h,Pf growth 48h
Cc1c(C(C)(C)C)sc(=NC(=O)c2ccccc2O)n1C,.,.,82.2,37.6,?,.
Cc1ccc(/C=N/Nc2ccc(C(=O)O)cc2)o1,.,.,76,30,?,.
CCCN1CCN(C(=S)Nc2ccc([N+](=O)[O-])cc2)CC1,.,.,.,.,.,.
Cc1c(CN2CCC(Oc3ccc(C(=O)N4CCCCC4)cc3)CC2)cnn1C,.,.,.,.,.,.
NC1=NCC2c3ccccc3Cc3ccccc3N12 (centres undefined),/,/,.,.,6.7µM,?
CC(Cc1cccs1)NC(=S)Nc1ccccc1 (centres undefined),.,.,40,18,.,.
CC(Cc1cccs1)NC(=O)Nc1ccc(Cl)c(Cl)c1 (centres undefined),.,.,59,45,?,/
O=C(N/N=C/C=C/c1ccccc1)c1ccncc1,.,.,.,.,.,.
CCCCOc1ccc(C(=O)N/N=C/c2ccc(OCCN3CCCCC3)c(OC)c2)cc1,.,.,.,.,11.7µM,11.7µM
C[C@H]1[C@H](c2ccccc2)C[C@@H](C(=O)O)C1(C)C,.,.,/,/,.,.
S=C(NCCc1ccccc1)NC1CC1,.,?,.,.,.,.
Cn1cnnc1SCCNS(=O)(=O)c1cccc([N+](=O)[O-])c1,.,.,.,.,.,.
O=C1C=C(NCc2ccc(Cl)c(Cl)c2)C2(CCCCC2)O1,.,.,.,.,/,.
CCCCCCC(C)(C)c1ccc([C@@H]2C[C@H](O)CC[C@H]2CCCO)c(O)c1,.,/,/,/,5.2µM,4.7µM
COc1cccc(OCc2ccc(Cl)cc2)c1C#N,.,.,81,44,.,.
CC(C)C(NC(=O)C(c1ccccc1)c1ccccc1)c1nc2ccccc2[nH]1 (centres undefined),.,.,.,.,/,9.28µM
CCCCCCN(C(=O)CCCCCN1C(=O)NC(c2ccc(C(C)(C)C)cc2)C(C(=O)OCc2ccccc2)=C1C)C(C(=O)NCCCC)c1ccc(OCC(=O)OC)c(C(=O)OC)c1 (centres undefined),/,.,.,.,2.08µM,2.08µM
CCN(C(=O)CCS(=O)(=O)c1ccc2c(c1)oc(=O)n2C)c1ccc(OC)cc1,.,.,.,.,10µM,.
CCOP(=O)(OCC)C(NC(=O)Nc1ccc(Cl)c(Cl)c1)c1ccccc1 (centres undefined),.[2.32 µM],.,.,.,?,.
COCCCN=C(c1ccco1)n1c(=S)nc(-c2ccco2)n(CCCOC)c1=S,.,.,62,28,.,.
COc1ccc(-c2oc(=O)n(C)c2-c2ccc(OC)cc2)cc1,.,.,.,.,?,?
O=C(Nc1ccc(N2CCOCC2)cc1)c1csc([C@H]2C[C@H](O)[C@@H](CO)O2)n1,.,/,/,/,/,/
Cc1ccc(-c2csc(NCCn3c(-c4ccncc4)nc4ccccc43)n2)cc1,.,.,.,.,.,.
Cn1nnnc1SCC(=O)c1ccc2c(c1)OCCO2,.,.,97,38,?,.
O=C(Cn1c(=O)oc2cc(S(=O)(=O)N3CCCC3)ccc21)NCc1ccc(F)cc1,.,.,.,.,6.6µM,/
SMILES,AMA1-RON2 inh,SARS PLpro yeast,Shiga toxin inh,CHX counter,Pf growth 96h,Pf growth 48h
Cc1ccc2c(Cl)c(C(=O)NCCc3ccccc3)sc2c1,.,.,123.9,48.2,?,.
CCn1c(COc2ccc(C)cc2)nnc1SCC(=O)NNC(=O)c1ccc(OC)cc1,.[11.6 µM],.,.,.,.,.
O=C(O)C1CCCCN1c1ccccc1[N+](=O)[O-] (centres undefined),.,/,/,/,/,/
CC1CCN(C(=O)CCNS(=O)(=O)c2ccc3c(c2)oc(=O)n3C)CC1,.,.,.,.,?,.
COc1cc(C=O)ccc1OC(=O)c1ccncc1,.,.,.,.,.,.
CCn1c(O)c(N=Nc2ccc3ccccc3n2)c2ccccc21,.,.,81.2,38.8,.,.
O=P(O)(CCc1ccccn1)CN1CCCCC1,.,.,.,.,.,/
CCN1C(=O)/C(=C2/Sc3ccccc3N2CC)S/C1=N\c1ncn[nH]1,.,.,.,.,.,?
COc1ccccc1NC(=S)NNC(=O)c1ccc(Cl)cc1Cl,.,.,51,31,.,.
CC1CCN(C(=O)Cn2c(=O)oc3cc(S(=O)(=O)N4CCCCC4)ccc32)CC1,.,.,.,.,?,.
Cc1cc(C)cc(N/C(N)=N/c2nc(C)cc(C)n2)c1,.,.,.,.,4.15µM,13.1µM
CCCn1nnnc1SCC(=O)c1ccc2c(c1)OCCO2,.,.,74,36,.,.
c1ccc(-c2cccc(-c3ccccc3)n2)cc1,.,.,54,48,.,/
NS(=O)(=O)c1ccc(CCNC(=O)Nc2ccc(Cl)c(Cl)c2)cc1,.,.,.,.,/,.
Nc1nc(SCC(=O)c2ccc(Oc3ccccc3)cc2)n[nH]1,.,.,.,29,.,.
Cc1c(C(C)(C)C)s/c(=N/S(=O)(=O)c2ccccc2)n1C,.,.,.,.,.,?
CCCCc1nc2sc3c(=O)n(N)cnc3c2c2c1CCC2,.,.,.,.,.[5.75 µM],.
CCOc1ccc(CN(CCO)CCO)cc1C(=O)OC,.,.,.,.,2.1µM,.
O=C(/C=C/c1ccc(Cl)cc1Cl)NCc1ccncc1,.,.,.,29.8,11.7µM,?
Cc1ccc(N2CCN(S(=O)(=O)c3ccc(Cl)s3)CC2C)cc1 (centres undefined),.,.,22,15,?,?
COc1ccc(CC(=O)O/N=C(\N)c2ccccc2)cc1OC,.,.,42.3,37.6,.,/
Cc1cc(C)c(C)c(S(=O)(=O)NC2CCN(Cc3ccccc3)CC2)c1C,.,.,.,.,?,.
O=C(NC1(C(F)(F)F)N=C(c2ccccc2)NC1=O)c1ccccc1 (centres undefined),.,.,.,.,?,.
Cc1c(Br)c([N+](=O)[O-])nn1CC(=O)Nc1ccc2nc3n(c(=O)c2c1)CCCC3,.,.,.,.,.,.
COc1cc(NC(=O)c2ncn[nH]2)cc(OC)c1OC,.,.,.,.,.,.
O=C(N/N=C/C(Br)=C/c1ccccc1)c1cccs1,.,.,122.5,63.1,.,.
O=C(CCl)N=c1sccn1Cc1ccc(Cl)cc1Cl,.,.,.,28.0,11.7µM,?

# Screens from PubChem BioAssay.
